The values that follow come from ChEMBL document CHEMBL1157539, “Thousands of chemical starting points for antimalarial lead identification” (Nature, 2010).

This test deals with Plasmodium falciparum. Briefly: GSK_TCMDC: Inhibition of Plasmodium falciparum Dd2 in whole red blood cells, using parasite LDH activity as an index of growth. Test compounds present at 2uM. It counts as functional.
As a reminder, the Inhibition is the share of the control response that was lost under treatment. High values mean a response far below the control, low ones a response near the control. In turn, `COc1cccc(Nc2nc(C)cc(NC3CCCC3)n2)c1` showed an Inhibition of 79%.

As to `CC(=O)Nc1ccc(CN2CCCN(c3cc(NC(=O)c4cccc(C)c4)ccn3)CC2)cc1.O=C(O)C(F)(F)F`, the Inhibition is 10%.

With `O=C(NCCc1ccc(Cl)c(Cl)c1)[C@@H]1CCCN1C(=O)c1ccc(O)c(-c2ccc(Cl)c(Cl)c2)c1`, the Inhibition came to 99%.

`Cl.O=C(c1cccc(COc2ccc3c(c2)CCN(C2CCCC2)CC3)c1)N1CCN(c2ccncc2)CC1` yielded an Inhibition of 35%.

For `CCCNCc1ccc(-c2ccc(CN(Cc3ccc4c(c3)OCO4)C(=O)[C@H]3CCCO3)cc2)nc1.O=C(O)C(F)(F)F`, the Inhibition was determined as 39%.

For the molecule `CN1CCCc2ccc(NC(=O)c3cnc(-c4ccccc4)cn3)cc21`, the Inhibition stood at 82%.

In the case of `O=C(O)C(F)(F)F.O=C1OC2(CN1CC1CCN(Cc3ccc(-n4ccnc4)cc3)C1)c1ccccc1-c1ccccc12` (stereo not given), the Inhibition was determined as 0%.

`O=c1cc(NCC2(CNCc3cn(Cc4ccccc4)c4ccccc34)CCCCC2)[nH]c2ccccc12`: the Inhibition worked out at 56%.

In turn, `Cc1cccc(C(=O)Nc2ccnc(N(C)CCCN(C)Cc3cccc(C#N)c3)c2)c1.O=C(O)C(F)(F)F` yielded an Inhibition of 12%.

Turning to `Cc1ccc(S(=O)(=O)N2CCCN(C(=O)c3cc(-c4ccccc4)[nH]n3)CC2)cc1`, the Inhibition worked out at 93%.

In the case of `Nc1cc2c(C3CCN(CC4CCN(C(=O)/C=C/c5ccc(Cl)c(Cl)c5)CC4)CC3)c[nH]c2cn1`, the Inhibition came out at 94%.

As for `COc1ccc(CNC(=O)c2cnc3c(O)cccc3c2Nc2cccc(NC(=O)c3ccc(Cl)c(Cl)c3)c2)cc1.O=C(O)C(F)(F)F`, the Inhibition is given as 89%.

As to `COCCOc1ccc(C(F)(F)F)cc1NC(=O)Cc1c(F)cccc1Cl`, the Inhibition is 74%.

Regarding `CCCCOc1cc(C)nc2ccc(NC(=O)COCC(=O)Nc3ccc4nc(C)cc(OCCCC)c4c3)cc12`, the Inhibition was 28%.

Take `CN(C)CCOc1ccc2c(c1)OC(C)(C)C=C2c1cccc2ccccc12.Cl`: the Inhibition was determined as 48%.

As to `O=C(O)C(=O)O.Oc1ccccc1CN1CCN(C(c2ccccc2)c2ccccc2)CC1`, the Inhibition was 90%.

Molecule `Cc1cccc(C(=O)N2CCN(Cc3cccc(NC(=O)c4cccs4)c3)CC2)c1.O=C(O)C(F)(F)F` showed an Inhibition of 95%.

With `CCCN(CCC)S(=O)(=O)c1ccc(C(=O)Nc2nc3ccc(-c4cc(=O)[nH]c(Nc5ccccc5Cl)n4)cc3[nH]2)cc1`, the Inhibition turned out to be 98%.

The molecule `CC(C)NCc1cccc(-c2ccc(-c3nc4ccccc4[nH]3)cc2)c1.O=C(O)C(F)(F)F` registered an Inhibition of 66%.

`CCOc1ccc2ccccc2c1CNCCCCCCNCc1c(OCC)ccc2ccccc12.CS(=O)(=O)O` gave an Inhibition of 89%.

Molecule `COc1cc(C(C)C)nc2ccc(NC(=O)c3ccc(C(=O)Nc4ccc5nc(C(C)C)cc(OC)c5c4)cc3)cc12` had an Inhibition of 72%.

In turn, `Cc1ccc(-c2cc(C(=O)Nc3ccc(S(=O)(=O)N4CCCCC4C)cc3)n[nH]2)c(O)c1` (stereo not given) displayed an Inhibition of 99%.

As for `COc1ccc(Nc2nccc(NCCNC(=O)Nc3ccccc3F)n2)cc1`, the Inhibition is reported as 4%.

Turning to `Cl.N#Cc1ccc(-c2ccc(C(=O)Nc3ccc4c(c3)CCN(C3CCC3)CC4)nc2)cn1`, the Inhibition was found to be 15%.

Turning to `c1cc(CNC2Cc3ccc(-c4cccs4)cc3C2)cc(-n2ccnc2)c1` (stereo not given), the Inhibition turned out to be 63%.

In the case of `CN(CCCCCNC(=O)/C=C/c1ccc(Cl)c(Cl)c1)CCCCc1c[nH]c2ccccc12`, the Inhibition was 15%.

As to `O=C(/C=C/c1ccc(-c2nc3cc(F)c(F)cc3[nH]2)cc1)NCc1ccc(Cl)c(Cl)c1`, the Inhibition is given as 24%.

Consider `O=C(/C=C/c1ccc(Cl)c(Cl)c1)NCCCCCCN1CCN(C(=O)Nc2ccc(OC(F)F)cc2)CC1`, for which the Inhibition stood at 15%.

In turn, `O=C(Nc1cccc(-c2ccc(-c3nc4cc(C(F)(F)F)ccc4[nH]3)cc2)c1)Nc1ccc(Cl)c(Cl)c1` showed an Inhibition of 51%.

`O=C(Nc1ccc(CN2CCOCC2)cc1)c1ccc(-c2ccc(Br)cc2)o1` returned an Inhibition of 0%.

`Cc1c(Cl)cccc1S(=O)(=O)N1CCCCC(c2ccc(C(F)(F)F)cc2)=N1` yielded an Inhibition of 91%.

For the molecule `COc1ccc(-c2c(-c3ccc(OCc4ccccc4)cc3O)n[nH]c2C(F)(F)F)cc1`, the Inhibition is 57%.

Take `CNC(=O)c1nc(-c2ccccc2)[nH]c1NC(C)=O`: the Inhibition is 0%.

Turning to `CCC(CC(C)C(=O)O)=C(c1ccccc1)c1ccccc1` (stereo not given), the Inhibition is recorded as 1%.

The molecule `CC(C)CCN1CCCN(Cc2ccc(C(=O)NCc3ccc(Cl)cc3)cc2)CC1.O=C(O)C(F)(F)F` registered an Inhibition of 0%.

Turning to `CN1CCN(CCCN(Cc2ccc(-c3cccc(CNCc4ccc5c(c4)OCO5)c3)cc2)C(=O)NCCc2ccccc2)CC1.O=C(O)C(F)(F)F`, the Inhibition was found to be 85%.

With `Cc1ccc(-c2nc(N3CCN(C(=O)c4ccco4)CC3)c3ccccc3n2)cc1`, the Inhibition amounted to 75%.

Molecule `N#Cc1cccc(NC(=O)Nc2ccc3c(c2)CN(Cc2c[nH]c4ncccc24)C3)c1` returned an Inhibition of 12%.

`COc1cc2nc(Nc3ccc4c(ccn4Cc4ccccc4)c3)nc(Nc3ccc4c(ccn4Cc4ccccc4)c3)c2cc1OC` registered an Inhibition of 80%.

For `COc1cccc(C(=O)NC(NC(=S)Nc2ccc(OC)cc2[N+](=O)[O-])C(Cl)(Cl)Cl)c1` (stereo not given), the Inhibition is on record as 49%.
